A selection: hits, their analogues and other compounds. The true share with any hit is near 2.2%.
TDP-43 yeast inh – qHTS of TDP-43 Inhibitors | TDP-43 expressing yeast growth rescue, BacTiter-Glo, 24 h | Potency, µM (series often up to 46.1 µM), without a hit: top-dose growth rescue (activation), hits mostly activators | 410,000 tested, 1.8% active | AID 652104, 2013; also: % of control where 0% means no effect; nearly all actives have a fitted effect of over 50% in size
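Luminescence from BacTiter-Glo reports growth of TDP-43-expressing yeast after 24 hr at 30 deg C with compound. Cells were raffinose-pregrown to mid-log, then seeded in galactose medium at OD600=0.02.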
Mito fusion act – qHTS Assay for Small Molecule Inhibitors of Mitochondrial Division or Activators of Mitochondrial Fusion. S. cerevisiae fusion-defective mutant growth rescue, CellTiterGlo 48 h. Potency, µM (highest dose often 46.1 µM), inactives show at the highest dose growth rescue (activation), most hits filed as activators. 320,000 tested, 0.23% active. AID 485298, 2010; also: % of control where 0% means no effect; nearly all actives have a fitted effect of over 45% in size
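Temperature-sensitive fusion-defective S. cerevisiae (e.g. fzo1-1, mgm1-5) were grown with compound in YPEG medium (3% ethanol, 3% glycerol) for 48 hours at 37C. Growth rescue was measured as viability by CellTiterGlo luminescence after 10 minutes at ambient.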
FUS suppressor – qHTS for Suppressors of FUS Proteinopathy: Primary screen using FUS-linked yeast assay. S. cerevisiae FUS-expressing, growth rescue, OD600, 24 h. Potency, µM (highest dose often 76.6 µM), most hits filed as activators. 390,000 tested, 0.24% active. AID 1347120, 2019;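 also: plate controls were DMSO vehicle for no effect and reference control for full effect; nearly all actives have a fitted effect of over 55% in size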
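Yeast FUS proteinopathy model; galactose-induced FUS (2%), starting OD 0.005. Cpds in dilution series, 24hr, 30C, 99% humidity. Abs 600 nm growth. Pos ctrl CP55940 (top 92uM final); neg ctrl DMSO.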
Abeta rescue – qHTS for compounds that reverse cellular toxicity of Amyloid beta (A-beta) peptide in yeast: Primary Screen. yeast expressing A-beta42, growth rescue, OD600, 48 h; response scale: 0% DMSO, 100% iron-clioquinol control. Potency, µM (highest dose often 46.1 µM), hits mostly activators. 410,000 tested, 0.063% active. AID 1347071, 2019; also: nearly all actives have a fitted effect of over 55% in size
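Growth rescue measured by 600 nm absorbance after 48 h yeast culture at 30 C with compound. Values normalized between DMSO and an equimolar ferric chloride plus clioquinol control.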
aSyn yeast inh – qHTS of alpha-syn Inhibitors. Yeast expressing alpha-synuclein, growth rescue, BacTiter-Glo, 24 h. Potency, µM (top dose mostly 46.1 µM), inactives show top-dose growth rescue (activation), usual class: activators. 370,000 tested, 0.14% active. AID 652106, 2013; also: % of control where 0% means no effect; nearly all actives have a fitted effect of over 65% in size
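Rescue of yeast growth: cells expressing toxic alpha-synuclein, induced in galactose at OD600 0.02, incubated with compound 24 h at 30 C. ATP luminescence quantified growth; inhibitors of toxicity appear as activators.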
* = called active by the depositor; i = inactive; ? = inconclusive; . = no result given. Calls follow the shape of the dose curve; as a rule, active = well fitted curve in the direction sought with a large enough effect; inconclusive = small, poorly fitted or top-dose-only effect, or another doubt; inactive = no such curve, though single readings can be large; an effect the other way counts as inactive or inconclusive. Potency is read from the fitted curve at half-maximal effect.

SMILES	TDP-43 yeast inh	Mito fusion act	FUS suppressor	Abeta rescue	aSyn yeast inh
O=c1[nH]c2ccc(S(=O)(=O)N3CCCC3)cc2o1	.	.	i	.	.
N#Cc1c(Cl)cccc1N1CCSCC1	?	.	i	i	10%
CCNC(=S)Nc1ccc(N2CCCCC2)cc1	3%	5%	i	i	-11%
Cc1cc(C)n2nc(-c3cccc(Br)c3)cc2n1	11µM*	2%	i	i	5%
CSc1ccc(S(=O)(=O)NCc2ccccc2C)cc1	14µM*	10%	i	i	6%
CCc1nc2nc(C)cc(Nc3cccc(C)c3C)n2n1	28%	.	i	i	.
Cc1ccccc1-c1cc2c(c3c1ccn3C)C1CCC2O1 (stereo not given)	11µM*	.	i	?	-2%
COc1ccc(N(C(=O)CNC(=O)c2ccco2)C(C(=O)NC2CCCC2)c2ccco2)cc1 (stereo not given)	-1%	0%	i	i	-1%
CC(NC(=O)C12CC3CC(CC(C3)C1)C2)C(=O)NN=Cc1ccc([N+](=O)[O-])o1 (stereo not given)	14%	.	i	i	1%
C/C(N)=C(/C#N)C(=O)CSc1nc2ccccc2c(=O)n1Cc1ccc(F)cc1	10µM*	3%	i	13µM*	13%
S=c1[nH]nc(Cc2ccc(Br)cc2)n1/N=C/c1ccc(Cl)cc1	8.9µM*	24%	i	?	-14%
CN(Cc1ccccc1)C(=O)COC(=O)c1cc(=O)[nH]c2ccccc12	17%	.	.	i	-6%
O=S(=O)(Nc1cc(F)ccc1F)c1ccc2[nH]c3c(c2c1)CCCC3	-81%	.	?	i	.
Cc1cn(C)c(CC(=O)Nc2cccc(C#N)c2)c1C(=O)O	8%	.	i	i	.
Cn1c(SC/C=C/c2ccccc2)nnc1-c1cccs1	18µM*	11%	i	i	17%
CCCC(=O)Nc1sc(Cc2ccccc2)c(C)c1C(N)=O	18µM*	?	i	i	-20%
c1ccc(CC2CCN(c3ncnc4sccc34)CC2)cc1	13µM*	3%	i	i	-1%
COC(=O)c1cc(S(=O)(=O)N2CCN(C(=O)c3ccco3)CC2)cn1C	4%	1%	i	.	-2%
C=CCC[C@H](Cc1ccc(F)cc1)C(=O)OC[C@@H](C)NC(=O)[C@@H](CC=C)CC(=O)N[C@@H](CO)Cc1ccccc1	20%	.	i	i	-3%
CCOC(=O)c1ccc(N=Cc2nc(-c3ccccc3)oc2OC(C)=O)cc1	16µM*	-3%	i	i	20%
COc1ccc(Cc2c(-c3cccc(Cl)c3)nc3ccc(Cl)cn23)c(C)c1	35µM*	.	i	i	8%
CCc1nc2ccc(C(=O)N3CCN(c4ccccc4)CC3)cc2nc1CC	?	1%	?	i	8%
Cc1cccc(C2=NN(c3ccccc3)[C@@H](C(=O)N3CCOC3=O)[C@@H]2c2ccc(F)cc2)c1	1%	.	5.6µM*	i	23%
CC1=C(C(=O)N2CCOCC2)CC(CC(=O)NC2CCCCC2)C(=O)N1Cc1ccc(F)cc1 (stereo not given)	22%	.	i	i	-2%
Cc1nc(Nc2cccc(Cl)c2)c2oc3ccccc3c2n1	16µM*	19%	i	i	-23%
SMILES	TDP-43 yeast inh	Mito fusion act	FUS suppressor	Abeta rescue	aSyn yeast inh
COC(=O)[C@]12C[C@H](CC(=O)NCc3cccc4ccccc34)C(=O)N(CCc3ccc(OC)c(OC)c3)C1=C[C@H](C(C)C)O[C@@H]2C1CC1	.	.	13µM*	.	.
CCOCCCNC(=O)Nc1cc(C(=O)NCc2ccc(C(C)C)cc2)ccc1N1CCCC1	3%	.	?	i	.
COc1ccccc1Cc1c(-c2ccc(Cl)cc2)nc2c(C)cc(Br)cn12	25µM*	.	?	i	-10%
COc1ccc(C(C)NC(=S)NCc2ccc(F)cc2)cc1OC (stereo not given)	2%	-11%	i	i	-7%
Cc1cccc(-c2cc3nc(C)cc(C)n3n2)c1	-13%	10%	i	i	-2%
O=C(CCCC(=O)OCC(Cl)=C(Cl)Cl)Nc1cccc(F)c1	14µM*	0%	i	i	6%
COC(=O)c1sccc1NC(=O)Nc1ccc(C)c(C)c1	13µM*	0%	i	i	-27%
CCOc1ccc(CNC(=O)C2CCN(C(=O)N3CC(CC)Oc4ccccc43)CC2)cc1 (stereo not given)	7%	.	i	i	.
O=C(NCc1ccccc1Cl)c1cccc(C(F)(F)F)c1	35µM*	5%	i	i	7%
CC(CC(=O)Nc1ccc2c(c1)c(=O)n(C)n2Cc1ccc(Cl)cc1)C(F)(F)F (stereo not given)	20%	.	i	i	0%
O=[N+]([O-])c1cc(Cl)c2cccnc2c1O	?	?	i	i	?
O=C(c1ccc2c(c1)N(Cc1ccc(Cl)cc1)C(=O)c1ccccc1S2(=O)=O)N1CCCCCC1	18%	.	28µM*	i	.
Cc1cc(F)ccc1NS(=O)(=O)c1c(C)nc2scc(C)n2c1=O	20µM*	-2%	i	i	-8%
COC(=O)c1ccccc1NC(=O)CCCS(=O)(=O)c1nc(-c2ccccc2OC)cc(C(F)(F)F)n1	0%	.	i	i	.
O=[N+]([O-])c1ccc(Oc2ccc(S(=O)(=O)Nc3ccccc3)cc2)cc1	2.8µM*	?	i	i	3%
Cc1ccc(CN2CCN(/N=C\C(Br)=C\c3ccccc3)CC2)cc1	13µM*	?	i	i	2%
CC(=O)NC(Cc1ccc([N+](=O)[O-])cc1)C(=O)NCC(N)C(=O)c1ccccc1 (stereo not given)	.	.	.	.	-7%
C#CCOCCOCCOCCNc1nc(N2CCN(C(=O)CCCCCCCCCCNC(=O)[C@@H](CCSC)n3cc(CCO)nn3)CC2)nc(N2CCN(C(=O)CCCCCCCCCCNC(=O)[C@H](CCC(=O)O)n3cc(CCCCCN)nn3)CC2)n1	19%	-9%	11µM*	i	-21%
COc1ccc(N2CCN(C(=O)c3ccc(Nc4nc5ccccc5n5nnnc45)cc3)CC2)cc1	8%	.	?	i	.
COc1cccc(C(O)c2nc(-c3ccccc3OC)cs2)c1 (stereo not given)	22µM*	.	i	i	?
Cc1nc2ccc(S(=O)(=O)Nc3cc(-c4nc5cccnc5s4)ccc3C)cc2s1	-14%	?	?	i	-15%
CCN(C(=O)c1ccc2c(c1)N(Cc1cccc(Cl)c1)C(=O)c1ccccc1S2=O)c1ccccc1 (stereo not given)	-19%	.	32µM*	i	.
COC(C(=O)Nc1ccccc1C(=O)N1CCOCC1)c1ccccc1 (stereo not given)	3%	2%	i	i	2%
COc1cc(O)ccc1-c1nc2cc(C)ccn2c1Nc1ccccc1C	7%	.	i	i	.
N#Cc1ccc(NC(=O)COc2ccccc2C(=O)Nc2ccccc2)cc1	.	.	.	.	0%

From PubChem
